An excerpt weighted towards active compounds, which were near 2.1% of everything screened.
GalR3 antag: blocks the human galanin receptor 3; O60755; HEK293 GalR3-CNG cAMP membrane potential fluorescence; galR3 body fused to GalR1 C-terminus; inhibition, % at 3 µM; actives 0.44% (n = 360,000);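 active = inhibition above the screen-wide average plus 3 SD, cut at about 13% in these data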;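 also: forskolin and galanin both at EC90 stimulate the cells; cAMP rise reported by CNG channel membrane potential dye signal; 0% = forskolin plus galanin with DMSO and 100% = forskolin alone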
Env fusion inh: inhibitors of HIV Env-mediated cell fusion. HeLa-JRFL Env/CEM21 cell fusion, luciferase. inhibition, % at 12.3 µM. actives 1.1% (n = 360,000);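 active = mean replicate inhibition score of at least 50 and every replicate individually at or above 50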;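 also: 0% = plate neutral controls and 100% = maraviroc near 300 nM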
Gli-Sufu block: Gli-Sufu pathway antagonism. AID 588413. actives 0.74% (n = 340,000). Sufu-KO-LIGHT fibroblasts, Gli luciferase reporter luminescence. inhibition, % at 5 µM;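 active = inhibition above about 55%, limit read from the data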;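 also: 0% = DMSO-treated cells and 100% = wells with medium but no cells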
aDG glyco act: alpha-DG glycosylation activation. Pro5-aDG cells, alpha-DG glycosylation AlphaScreen (IIH6); 0% Pro5, 100% B10-LARGE cell signal. activation, % at 10 µM. actives 0.22% (n = 360,000);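 active = activation of at least 8% versus controls, or a plate z-score of at least 8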;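 also: Pro5 are CHO cells carrying HIG-tagged alpha-DG that lacks glycosylation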
COUP-TFII inh: NR2F2 (human) inhibition, primary screen; P24468; HEK293T NGFI-A luciferase reporter, luminescence; inhibition, % at 8.6 µM; actives 0.7% (n = 370,000);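 active = inhibition above a per-plate cutoff, mean inhibition of test wells between control levels plus 3 SD, cut at about 38% in these data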;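 also: cells cotransfected with COUP-TFII expression vector driving the NGFI-A reporter; 0% = median of COUP-TF2 test wells and 100% = reporter-only cells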
Target sequence (P24468 whole entry, looked up): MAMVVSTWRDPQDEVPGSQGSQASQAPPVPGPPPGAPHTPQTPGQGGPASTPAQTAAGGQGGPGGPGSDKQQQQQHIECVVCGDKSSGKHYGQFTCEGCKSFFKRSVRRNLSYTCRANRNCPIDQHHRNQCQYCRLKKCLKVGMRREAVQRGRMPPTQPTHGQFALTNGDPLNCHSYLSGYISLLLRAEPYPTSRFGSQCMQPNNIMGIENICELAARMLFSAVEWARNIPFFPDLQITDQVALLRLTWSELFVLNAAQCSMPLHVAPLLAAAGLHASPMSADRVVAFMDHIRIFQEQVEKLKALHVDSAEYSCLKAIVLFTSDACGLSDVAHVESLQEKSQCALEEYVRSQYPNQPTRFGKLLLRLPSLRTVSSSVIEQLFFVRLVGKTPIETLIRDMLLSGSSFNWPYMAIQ
Gli antag conf: Gli-SUFU antagonism confirmation, single concentration; shares compounds with Gli-Sufu block; Sufu-KO-LIGHT cells, Gli luciferase reporter, luminescence; inhibition, % at 5 µM; actives 40% (n = 2,500); AID 602428;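 active = mean inhibition at 5 µM reaching about 45%, limit read from the data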;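 also: plate controls were DMSO-treated cells for no effect and wells lacking cells for full effect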
SufuKO cytotox: counter-screen for Gli-SUFU antagonists: cytotoxicity; cytotoxicity, % at 5 µM; actives 32% (n = 2,500); shares compounds with Gli-Sufu block; Sufu-KO-LIGHT cells cytotoxicity, ATP luminescence;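 active = mean cytotoxicity at 5 µM above about 25%, limit read from the data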;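 also: cells exposed to compound overnight for roughly 16 to 18 hours; plate controls were DMSO wells with cells for no effect and medium without cells for full effect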
Wnt3a counter: inhibits Wnt3a reporter, counter-screen for Gli-SUFU antagonists; shares compounds with Gli-Sufu block; Wnt-LIGHT cells, Wnt3a-driven luciferase reporter, luminescence; inhibition, % at 6.25 µM; actives 20% (n = 2,500);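 active = mean inhibition above about 25%, limit read from the data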
Numbers without * were called inactive; [ ] = another dose, or the depositor's remark.

`CC(=O)Nc1ccc(S(=O)(=O)NCC(=O)OCC(=O)NCc2ccc3c(c2)OCO3)cc1` gave GalR3 antag -1, Env fusion inh 22, Gli-Sufu block -47, aDG glyco act 0 and COUP-TFII inh -9.
For CC1(C)Cc2c(cnn2-c2ccccc2)C(NC(=O)c2ccc[n+]([O-])c2)C1 (configuration not stated) the results were GalR3 antag -3, Gli-Sufu block 51, aDG glyco act 0, COUP-TFII inh 3, Gli antag conf 21, SufuKO cytotox 8 and Wnt3a counter 17.
CCOC(=O)C1=C(C)NC(C)=C(C(=O)OCC)C1c1ccc(C)o1 was read as GalR3 antag -3, Env fusion inh 6, Gli-Sufu block 59*, aDG glyco act 0, COUP-TFII inh -13, Gli antag conf 17, SufuKO cytotox 27* and Wnt3a counter 1.
For Cc1ccccc1OCc1nc2ccccc2c(=O)n1/N=C/c1ccco1 the results were GalR3 antag 0, Gli-Sufu block 93*, aDG glyco act 0, COUP-TFII inh -16, Gli antag conf 12, SufuKO cytotox 26* and Wnt3a counter -45.
Screening CCCC#Cc1cnc2c(c1)C(=O)N([C@@H](C)CO)C[C@@H](C)[C@@H](CN(C)S(=O)(=O)c1cn(C)cn1)O2 returned Env fusion inh -12[16.7 µM].
O=C(C[C@H]1C=C[C@H](NS(=O)(=O)c2ccccc2)[C@@H](CO)O1)NCc1ccc(Cl)c(Cl)c1 was read as Env fusion inh 10[16.7 µM].
Screening O=C(Cc1ccc(S(=O)(=O)N2CCOCC2)s1)Oc1ccc(F)cc1 returned GalR3 antag -2, Env fusion inh -3, Gli-Sufu block 96*, aDG glyco act 0, COUP-TFII inh 4, Gli antag conf 9, SufuKO cytotox 25 and Wnt3a counter 9.
For COC(=O)c1ccc(NC(=O)CNC(=O)C2CCCCC2)cc1 the results were GalR3 antag 0, Gli-Sufu block 94*, aDG glyco act 0, COUP-TFII inh 5, Gli antag conf 5, SufuKO cytotox -4 and Wnt3a counter -11.
`Cc1ccc(C2=NC(C(F)(F)F)(C(F)(F)F)c3c(n(-c4ccc(F)cc4)c(=O)[nH]c3=O)N2)cc1` gave GalR3 antag -7, Gli-Sufu block 40, aDG glyco act 1 and COUP-TFII inh -5.
COc1ccc(-c2nc3n(c(=O)c2C#N)CCS3)cc1 was read as GalR3 antag 6, Env fusion inh 13, Gli-Sufu block 56*, aDG glyco act 1, COUP-TFII inh -12, Gli antag conf 14, SufuKO cytotox 19 and Wnt3a counter -21.
Screening COC(=O)c1c(-c2ccc(C)cc2)csc1NC(=O)Cc1ccc(OC)c(OC)c1 returned GalR3 antag -2, Gli-Sufu block 14, aDG glyco act 1 and COUP-TFII inh 27.
C[C@@H]1CCCCO[C@@H](CN(C)C(=O)Nc2ccc(F)cc2)[C@H](C)CN([C@@H](C)CO)C(=O)c2cc(NS(=O)(=O)c3ccc(F)cc3)ccc2O1 was read as Env fusion inh -73[16.7 µM].
C[C@H](CO)N1C[C@H](C)[C@@H](CN(C)C(=O)Nc2cccc3ccccc23)Oc2ccc(NS(C)(=O)=O)cc2C1=O was read as Env fusion inh 4[16.7 µM].
O=C(C[n+]1cc(-c2ccccc2)n2c1CCCCC2)c1ccc(Cl)cc1 was read as GalR3 antag 1, Env fusion inh -33, Gli-Sufu block 58*, aDG glyco act 0, COUP-TFII inh -1, Gli antag conf 49*, SufuKO cytotox 17 and Wnt3a counter -6.
For C[C@@H]1CN([C@@H](C)CO)C(=O)Cc2cc(NS(=O)(=O)c3ccc(Cl)cc3)ccc2O[C@@H]1CN(C)C(=O)Nc1ccc(F)cc1 the results were Env fusion inh -3[16.7 µM].
